Source: PubChem BioAssay AID493201 (National Center for Advancing Translational Sciences (NCATS), 2011)
Results filed as inconclusive are left out. Entries that show only a call come without a potency. Active and inactive are the calls of the source. Calls come from the whole dose curve; as a rule, active = well fitted activation curve with a large enough effect; inconclusive = small, poorly fitted or top-dose-only effect; inactive = no such curve, though single readings can be large or run the other way.

test: qHTS Assay for Identifying a Potential Treatment of Ataxia-Telangiectasia: Secondary assay (no NCS) hit validation; conditions: A-T patient fibroblasts, AlphaLISA, no DNA damage added, 90 min; series mostly up to 76.9 µM;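 note: phosphorylated KAP1 signal as a proxy for ATM-like kinase activity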
Method in brief: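 hTERT-immortalized A-T patient fibroblasts (F2112), 500 cells/well, exposed to compounds at up to 76.7 uM final without NCS at 37C. KAP-1 phosphorylation measured by AlphaLISA after lysis and 6 h detection at 25C.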
Potency is the fitted concentration of half-maximal effect.

| SMILES | Potency |
| --- | --- |
| CC(C)c1ccc(C(C(=O)NC2CCCCC2)N(C(=O)c2ccccn2)c2cccnc2)cc1 (centres undefined) | inactive |
| O=C(NC12CC3CC(CC(C3)C1)C2)c1cccc(OC(F)F)c1 | inactive |
| NC(=O)c1cc2ccccc2o/c1=N/NC(=O)c1cccc(F)c1 | inactive |
| CNC(=O)c1ccc(-c2sc3nc(N4CCOCC4)c4c(c3c2N)CC(C)(C)OC4)o1 | 29.2 µM (active) |
| COc1cccc(C(=O)NOCc2ccc(C)cc2)c1OC | inactive |
| COc1cc(/C=C2\SC(=S)N(C(C(=O)O)c3ccccc3)C2=O)ccc1O (centres undefined) | inactive |
| COc1ccccc1C(=O)NC(=O)Nc1cccc(Cl)c1 | inactive |
| Cc1ccc(NC(=O)Nc2cccnc2)cc1NC(=O)Nc1cccnc1 | inactive |
| Cc1cc2nc3ccc(=[N+](C)C)cc-3sc2cc1N | inactive |
| C/C=C\C=C/C(=O)Nc1cccc(C2=NOC3(C2)C[C@@H](C(N)=O)N(C(=O)COc2ccc(Cl)cc2)C3)c1 (some centres undefined) | inactive |
| CC(=O)NNC(=O)CN1C(=O)/C(=C/c2ccccc2)SC1=S | inactive |
| COc1ccc(-c2nn(C)c(=O)[nH]2)cc1 | inactive |
| CSc1nc2ccccc2nc1N(C)S(=O)(=O)c1ccc(C)cc1 | 36.8 µM (active) |
| O=C(Nc1cc(S(=O)(=O)N2CCOCC2)ccc1Cl)c1cc(=O)c2ccccc2o1 | inactive |
| O=C(CN1C(=O)c2cccc([N+](=O)[O-])c2C1=O)NCc1ccccc1 | inactive |
| CCOc1ccc(C(=O)NC(=S)Nc2cccnc2)cc1[N+](=O)[O-] | inactive |
| CCNC(=S)N(CCc1c(C)[nH]c2ccccc12)Cc1cccnc1 | inactive |

| SMILES | Potency |
| --- | --- |
| CCc1ccc(NC(=O)CNCc2ccc(OC)c(OC)c2)cc1 | inactive |
| COc1ccc(Nc2cc3n(c(=O)n2)CCc2cc(OC)c(OC)cc2-3)cc1 | inactive |
| COc1ccc2c(c1)c(N=NC(N)=S)c(O)n2CC(=O)c1ccccc1 | inactive |
| CCC(C)Nc1nc(N)c([N+](=O)[O-])c(NCCO)n1 (centres undefined) | inactive |
| COc1ccc(CNC(=O)COc2cccnc2[N+](=O)[O-])cc1OC | inactive |
| CC(C)OP(=O)(OC(C)C)C(O)c1ccc(N(C)C)cc1 (centres undefined) | 9.23 µM (active) |
| CCOc1cccc(-c2nnc(SCC(=O)Nc3cc(C)ccc3OC)n2N)c1 | inactive |
| CC(C)(C)n1nc2c(c1NC(=O)C1CC(=O)N(c3ccc(Cl)cc3)C1)CS(=O)(=O)C2 (centres undefined) | inactive |
| CCCCn1c2c(c(=N)c3ccccc31)CCC2 | inactive |
| Cc1cc2c(c(=O)o1)C(CCC1CCCCC1)C(C#N)=C(N)O2 (centres undefined) | inactive |
| CN(Cc1ccccc1)C(=O)c1cccc(N2C(=O)C3CC=CCC3C2=O)c1 (centres undefined) | inactive |
| COc1ccc(N(C)S(=O)(=O)c2cccc(C(=O)OCC(=O)NCc3ccccc3OC)c2)cc1 | inactive |
| CC1(C)CC2(CCO1)OC(=O)CC2C(=O)Nc1c(Cl)cccc1Cl (centres undefined) | inactive |
| OC(CN1CCCCC1)Cn1c2ccc(Cl)cc2c2cc(Cl)ccc21 (centres undefined) | inactive |
| CC(C)NC(=O)c1ccc(COc2ccc(C(C)(C)C)cc2)o1 | inactive |
| CN(C)c1ccc2nc3ccc(=[N+](C)C)cc-3sc2c1 | 14.6 µM (active) |
| CC(O)[C@H]1CNC(=O)C(=O)N1CC1(c2ccccc2)CC1 (some centres undefined) | inactive |
